From ChEMBL document CHEMBL1961873, “Compounds: GSK PKIS; Assays: Nanosyn kinase panel” (2012)

Legend:
[1] = biological target: RAC-alpha serine/threonine-protein kinase (Homo sapiens) (UniProt P31749); settings: at 0.1 µM
[2] = biological target: RAC-alpha serine/threonine-protein kinase (Homo sapiens) (UniProt P31749); settings: at 1 µM
[3] = biological target: RAC-beta serine/threonine-protein kinase (Homo sapiens) (UniProt P31751); settings: at 0.1 µM
[4] = biological target: RAC-beta serine/threonine-protein kinase (Homo sapiens) (UniProt P31751); settings: at 1 µM
[5] = biological target: RAC-gamma serine/threonine-protein kinase (Homo sapiens) (UniProt Q9Y243); settings: at 0.1 µM
[6] = biological target: RAC-gamma serine/threonine-protein kinase (Homo sapiens) (UniProt Q9Y243); settings: at 1 µM
[7] = biological target: G protein-coupled receptor kinase 6 (Homo sapiens) (UniProt P43250); settings: at 0.1 µM
[8] = biological target: G protein-coupled receptor kinase 6 (Homo sapiens) (UniProt P43250); settings: at 1 µM
[9] = biological target: T1, Rhodopsin kinase GRK7 (Homo sapiens) (UniProt Q8WTQ7); settings: at 0.1 µM
T1 sequence (whole entry): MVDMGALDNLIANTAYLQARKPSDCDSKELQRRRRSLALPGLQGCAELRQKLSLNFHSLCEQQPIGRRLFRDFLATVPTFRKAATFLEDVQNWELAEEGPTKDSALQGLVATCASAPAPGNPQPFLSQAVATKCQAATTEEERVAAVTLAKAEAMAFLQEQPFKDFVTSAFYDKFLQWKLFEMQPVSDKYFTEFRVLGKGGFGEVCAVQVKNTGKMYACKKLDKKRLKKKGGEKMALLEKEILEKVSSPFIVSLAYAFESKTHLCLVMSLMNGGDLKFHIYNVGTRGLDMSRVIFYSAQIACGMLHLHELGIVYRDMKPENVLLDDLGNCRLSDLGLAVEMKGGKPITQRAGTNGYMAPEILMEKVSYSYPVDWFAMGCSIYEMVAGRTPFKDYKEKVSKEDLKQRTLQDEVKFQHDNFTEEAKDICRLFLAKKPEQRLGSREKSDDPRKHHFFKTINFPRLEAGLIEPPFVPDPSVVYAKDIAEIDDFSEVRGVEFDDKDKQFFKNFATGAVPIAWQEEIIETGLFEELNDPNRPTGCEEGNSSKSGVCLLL

[10] = biological target: T1, Rhodopsin kinase GRK7 (Homo sapiens); settings: at 1 µM
[11] = biological target: Serine/threonine-protein kinase MRCK alpha (Homo sapiens) (UniProt Q5VT25); settings: at 0.1 µM
[12] = biological target: Serine/threonine-protein kinase MRCK alpha (Homo sapiens) (UniProt Q5VT25); settings: at 1 µM
[13] = biological target: Serine/threonine-protein kinase MRCK beta (Homo sapiens) (UniProt Q9Y5S2); settings: at 0.1 µM
[14] = biological target: Serine/threonine-protein kinase MRCK beta (Homo sapiens) (UniProt Q9Y5S2); settings: at 1 µM
[15] = biological target: Ribosomal protein S6 kinase alpha-5 (Homo sapiens) (UniProt O75582); settings: at 0.1 µM
[16] = biological target: Ribosomal protein S6 kinase alpha-5 (Homo sapiens) (UniProt O75582); settings: at 1 µM
[17] = biological target: Ribosomal protein S6 kinase alpha-4 (Homo sapiens) (UniProt O75676); settings: at 0.1 µM
[18] = biological target: Ribosomal protein S6 kinase alpha-4 (Homo sapiens) (UniProt O75676); settings: at 1 µM
[19] = biological target: Ribosomal protein S6 kinase beta-1 (Homo sapiens) (UniProt P23443); settings: at 0.1 µM
[20] = biological target: Ribosomal protein S6 kinase beta-1 (Homo sapiens) (UniProt P23443); settings: at 1 µM

Ribosomal protein S6 kinase alpha-4 (Homo sapiens), sequence (O75676 whole entry, looked up): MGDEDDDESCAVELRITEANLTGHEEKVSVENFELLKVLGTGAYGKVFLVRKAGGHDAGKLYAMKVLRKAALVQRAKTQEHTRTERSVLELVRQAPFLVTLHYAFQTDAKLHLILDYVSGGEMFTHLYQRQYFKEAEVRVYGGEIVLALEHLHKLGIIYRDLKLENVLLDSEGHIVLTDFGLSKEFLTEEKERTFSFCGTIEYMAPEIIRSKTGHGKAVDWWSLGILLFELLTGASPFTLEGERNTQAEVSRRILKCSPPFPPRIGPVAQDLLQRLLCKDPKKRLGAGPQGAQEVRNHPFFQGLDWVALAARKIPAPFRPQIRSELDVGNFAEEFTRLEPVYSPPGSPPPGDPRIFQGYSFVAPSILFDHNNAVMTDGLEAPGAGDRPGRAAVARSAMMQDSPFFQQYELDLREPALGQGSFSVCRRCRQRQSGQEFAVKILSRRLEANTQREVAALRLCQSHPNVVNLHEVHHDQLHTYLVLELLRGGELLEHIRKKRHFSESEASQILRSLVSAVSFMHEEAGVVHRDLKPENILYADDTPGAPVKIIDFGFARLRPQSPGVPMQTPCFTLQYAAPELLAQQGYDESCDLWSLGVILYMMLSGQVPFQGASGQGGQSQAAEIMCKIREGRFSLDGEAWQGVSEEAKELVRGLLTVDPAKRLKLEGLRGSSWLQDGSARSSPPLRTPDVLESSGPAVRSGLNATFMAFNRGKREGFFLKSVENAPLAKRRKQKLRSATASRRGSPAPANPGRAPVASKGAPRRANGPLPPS
RAC-beta serine/threonine-protein kinase (Homo sapiens), sequence (P31751 whole entry): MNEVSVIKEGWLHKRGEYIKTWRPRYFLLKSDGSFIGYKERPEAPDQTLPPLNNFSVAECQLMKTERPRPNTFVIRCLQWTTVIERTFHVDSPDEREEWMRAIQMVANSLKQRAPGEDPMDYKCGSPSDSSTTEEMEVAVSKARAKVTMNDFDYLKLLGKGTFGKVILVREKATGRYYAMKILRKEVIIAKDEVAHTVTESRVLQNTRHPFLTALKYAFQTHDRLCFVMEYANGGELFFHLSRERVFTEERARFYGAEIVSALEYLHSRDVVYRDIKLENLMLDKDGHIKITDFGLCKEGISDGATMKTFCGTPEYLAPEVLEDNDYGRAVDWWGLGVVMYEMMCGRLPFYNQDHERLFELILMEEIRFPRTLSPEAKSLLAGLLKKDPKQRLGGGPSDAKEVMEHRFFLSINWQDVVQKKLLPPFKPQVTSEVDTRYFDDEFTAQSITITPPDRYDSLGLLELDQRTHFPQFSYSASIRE
RAC-gamma serine/threonine-protein kinase (Homo sapiens), sequence (Q9Y243 whole entry): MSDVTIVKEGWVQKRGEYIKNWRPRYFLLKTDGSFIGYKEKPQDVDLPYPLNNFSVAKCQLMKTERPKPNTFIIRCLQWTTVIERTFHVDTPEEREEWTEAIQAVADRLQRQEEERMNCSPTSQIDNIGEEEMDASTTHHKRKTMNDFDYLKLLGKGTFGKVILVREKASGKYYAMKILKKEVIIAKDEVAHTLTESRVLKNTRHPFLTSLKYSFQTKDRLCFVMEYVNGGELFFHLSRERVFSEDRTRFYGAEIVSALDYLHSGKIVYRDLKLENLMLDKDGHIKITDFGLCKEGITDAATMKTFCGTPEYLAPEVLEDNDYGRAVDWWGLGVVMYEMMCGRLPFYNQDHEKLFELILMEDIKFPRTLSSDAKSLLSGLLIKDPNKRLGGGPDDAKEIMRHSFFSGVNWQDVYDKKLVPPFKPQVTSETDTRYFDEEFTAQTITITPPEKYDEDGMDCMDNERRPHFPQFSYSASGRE
Serine/threonine-protein kinase MRCK beta (Homo sapiens), sequence (Q9Y5S2 whole entry): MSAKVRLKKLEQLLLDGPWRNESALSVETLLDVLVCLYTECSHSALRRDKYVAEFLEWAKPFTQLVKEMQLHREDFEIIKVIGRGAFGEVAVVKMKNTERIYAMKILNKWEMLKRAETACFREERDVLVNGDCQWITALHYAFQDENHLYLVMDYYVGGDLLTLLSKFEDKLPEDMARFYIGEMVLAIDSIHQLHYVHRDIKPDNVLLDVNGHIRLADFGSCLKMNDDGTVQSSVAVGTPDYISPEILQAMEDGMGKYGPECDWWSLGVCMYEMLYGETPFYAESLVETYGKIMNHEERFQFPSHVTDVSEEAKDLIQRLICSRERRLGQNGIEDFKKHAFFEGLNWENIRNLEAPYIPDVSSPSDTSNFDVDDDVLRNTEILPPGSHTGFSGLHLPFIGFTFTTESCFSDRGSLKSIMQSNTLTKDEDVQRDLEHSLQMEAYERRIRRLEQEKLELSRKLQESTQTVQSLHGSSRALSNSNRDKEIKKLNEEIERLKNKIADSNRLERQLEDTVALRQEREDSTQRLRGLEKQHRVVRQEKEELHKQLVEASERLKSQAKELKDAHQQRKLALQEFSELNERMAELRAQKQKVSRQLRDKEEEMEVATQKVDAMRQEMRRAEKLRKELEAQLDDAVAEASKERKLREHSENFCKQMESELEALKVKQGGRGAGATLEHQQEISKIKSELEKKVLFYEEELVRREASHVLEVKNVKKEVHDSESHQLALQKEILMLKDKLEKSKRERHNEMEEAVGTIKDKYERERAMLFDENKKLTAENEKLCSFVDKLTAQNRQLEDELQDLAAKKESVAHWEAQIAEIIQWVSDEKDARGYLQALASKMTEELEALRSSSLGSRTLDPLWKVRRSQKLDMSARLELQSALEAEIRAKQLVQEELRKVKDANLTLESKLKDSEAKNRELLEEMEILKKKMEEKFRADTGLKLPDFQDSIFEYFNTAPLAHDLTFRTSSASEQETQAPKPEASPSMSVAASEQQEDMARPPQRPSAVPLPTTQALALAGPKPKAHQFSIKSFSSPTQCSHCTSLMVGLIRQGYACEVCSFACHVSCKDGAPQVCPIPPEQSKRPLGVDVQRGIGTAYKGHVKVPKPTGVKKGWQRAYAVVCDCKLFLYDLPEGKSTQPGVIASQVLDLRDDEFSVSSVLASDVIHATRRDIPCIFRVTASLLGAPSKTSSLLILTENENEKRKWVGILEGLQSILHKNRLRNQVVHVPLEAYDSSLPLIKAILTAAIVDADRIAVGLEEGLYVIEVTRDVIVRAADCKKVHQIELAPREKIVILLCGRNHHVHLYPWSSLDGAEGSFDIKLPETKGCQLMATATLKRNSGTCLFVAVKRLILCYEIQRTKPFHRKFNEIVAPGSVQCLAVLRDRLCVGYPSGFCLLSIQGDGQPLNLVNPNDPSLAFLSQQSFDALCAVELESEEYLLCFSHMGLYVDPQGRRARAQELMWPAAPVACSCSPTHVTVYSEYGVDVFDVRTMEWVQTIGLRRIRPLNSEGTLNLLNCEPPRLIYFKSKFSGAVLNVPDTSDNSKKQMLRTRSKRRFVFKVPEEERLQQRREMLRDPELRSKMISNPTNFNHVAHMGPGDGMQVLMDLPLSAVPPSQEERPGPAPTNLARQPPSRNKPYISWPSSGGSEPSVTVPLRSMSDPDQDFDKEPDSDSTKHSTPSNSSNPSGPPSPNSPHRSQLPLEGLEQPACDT
RAC-alpha serine/threonine-protein kinase (Homo sapiens), sequence (P31749 whole entry): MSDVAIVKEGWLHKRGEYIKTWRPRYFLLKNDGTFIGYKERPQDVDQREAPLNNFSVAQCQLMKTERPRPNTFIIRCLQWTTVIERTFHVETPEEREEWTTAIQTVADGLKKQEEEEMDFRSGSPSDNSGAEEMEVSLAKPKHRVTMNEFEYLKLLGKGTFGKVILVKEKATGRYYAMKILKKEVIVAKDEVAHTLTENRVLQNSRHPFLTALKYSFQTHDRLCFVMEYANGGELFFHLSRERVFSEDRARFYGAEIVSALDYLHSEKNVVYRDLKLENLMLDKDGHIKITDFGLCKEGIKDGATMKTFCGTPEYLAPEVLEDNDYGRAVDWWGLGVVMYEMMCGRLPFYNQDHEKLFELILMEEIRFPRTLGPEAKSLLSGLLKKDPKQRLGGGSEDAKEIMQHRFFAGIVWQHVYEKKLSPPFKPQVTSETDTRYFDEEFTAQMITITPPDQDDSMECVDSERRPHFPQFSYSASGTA
Ribosomal protein S6 kinase beta-1 (Homo sapiens), sequence (P23443 whole entry, looked up): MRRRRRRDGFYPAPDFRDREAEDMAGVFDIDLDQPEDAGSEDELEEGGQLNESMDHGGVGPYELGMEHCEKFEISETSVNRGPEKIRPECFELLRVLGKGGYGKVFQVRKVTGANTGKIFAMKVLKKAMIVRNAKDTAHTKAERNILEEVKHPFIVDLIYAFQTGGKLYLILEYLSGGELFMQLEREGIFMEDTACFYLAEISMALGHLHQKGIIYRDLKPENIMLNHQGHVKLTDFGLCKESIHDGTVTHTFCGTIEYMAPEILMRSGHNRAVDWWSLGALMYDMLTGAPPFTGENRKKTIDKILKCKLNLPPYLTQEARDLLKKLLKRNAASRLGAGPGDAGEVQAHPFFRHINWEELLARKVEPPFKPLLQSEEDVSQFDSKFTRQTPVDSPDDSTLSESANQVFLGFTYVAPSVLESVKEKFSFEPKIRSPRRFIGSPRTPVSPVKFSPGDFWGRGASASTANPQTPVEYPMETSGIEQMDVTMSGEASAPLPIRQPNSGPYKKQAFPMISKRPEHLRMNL
G protein-coupled receptor kinase 6 (Homo sapiens), sequence (P43250 whole entry, looked up): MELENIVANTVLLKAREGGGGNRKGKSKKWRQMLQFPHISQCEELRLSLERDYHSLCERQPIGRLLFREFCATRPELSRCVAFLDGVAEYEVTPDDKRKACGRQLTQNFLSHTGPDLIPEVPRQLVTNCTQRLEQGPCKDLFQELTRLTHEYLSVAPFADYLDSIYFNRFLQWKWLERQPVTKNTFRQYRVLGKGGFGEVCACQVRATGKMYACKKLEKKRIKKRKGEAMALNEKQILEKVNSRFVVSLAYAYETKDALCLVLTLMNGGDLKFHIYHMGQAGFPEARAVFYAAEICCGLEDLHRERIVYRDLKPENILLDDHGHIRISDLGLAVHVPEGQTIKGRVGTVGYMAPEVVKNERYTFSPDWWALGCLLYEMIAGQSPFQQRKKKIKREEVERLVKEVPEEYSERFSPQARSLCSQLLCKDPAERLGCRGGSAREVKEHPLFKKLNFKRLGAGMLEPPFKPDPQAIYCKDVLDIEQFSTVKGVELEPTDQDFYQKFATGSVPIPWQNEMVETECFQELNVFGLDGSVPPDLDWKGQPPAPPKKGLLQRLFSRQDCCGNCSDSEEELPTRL

SMILES	inhibition [1] [%]	inhibition [2] [%]	inhibition [3] [%]	inhibition [4] [%]	inhibition [5] [%]	inhibition [6] [%]	inhibition [7] [%]	inhibition [8] [%]	inhibition [9] [%]	inhibition [10] [%]	inhibition [11] [%]	inhibition [12] [%]	inhibition [13] [%]	inhibition [14] [%]	inhibition [15] [%]	inhibition [16] [%]	inhibition [17] [%]	inhibition [18] [%]	inhibition [19] [%]	inhibition [20] [%]
CC(=O)Nc1cccc(C#Cc2cncnc2Nc2ccc(OCc3cccc(F)c3)c(Cl)c2)c1	0.35	2.86	1.58	1.24	0.94	1.39	0.81	-1.5	3.04	-3.08	1.39	0.82	1.53	1.93	-3.6	-3.85	1.16	2.5	2.04	2.07
COc1cc(Nc2nccc(Nc3ccc4c(C)n[nH]c4c3)n2)cc(OC)c1OC	0.02	1.09	0.52	1.19	0.72	1.18	-0.47	-4.13	1.14	-1.95	1.61	-0.15	1.88	1.78	3.58	2.96	1.54	2.58	0.65	1.09
CCOc1ccc2c(-c3ccnc(Nc4cccc(C(F)(F)F)c4)n3)cnn2n1	0.26	0.31	0.57	1.35	-0.38	4.77	-2.91	-2.59	3.77	0.86	-4.67	-1.89	-0.48	-1.84	0.66	-1.09	1.4	-0.01	0.31	-0.17
COC(=O)Nc1nc2ccc(Oc3ccc(NC(=O)Nc4cccc(Cl)c4)cc3)cc2[nH]1	-0.35	-0.4	-0.4	0.5	-0.34	1.86	-1.85	0.02	3.03	16.8	-2.43	-0.92	-0.72	-1.4	0.39	-1.18	0.82	-0.55	0.63	0.82
Cc1ccc(O)cc1Nc1ccnc2cc(-c3ccccn3)ccc12	1.31	1.02	2.69	2.45	1.16	2.32	1.43	-3.7	4	-2.85	0.02	-2.04	1.37	0.2	4.25	3.29	0.94	2.96	1.62	1.87
CCCN(CCS(C)(=O)=O)Cc1ccc(-c2ccc3ncnc(Nc4ccc(OCc5cccc(F)c5)c(Cl)c4)c3c2)o1	0.19	0.93	1.03	0.88	0.64	0.93	5.12	1.91	-0.29	0.79	-1.08	0.54	-0.36	0.64	7.14	6.79	1.76	1.8	1.21	1.92
NS(=O)(=O)c1ccc(Nc2ncc(-c3ccccc3)o2)cc1	0.78	0.93	2.08	1.95	0.97	1.49	4.73	3.06	2.42	2.99	-0.91	-1.21	0.24	1.14	3.01	4.81	3	5.37	2.3	3.51
CCn1c(-c2nonc2N)nc2c(C#CC(C)(C)O)ncc(OC3CCNCC3)c21	70.1	92.8	85.2	95.5	74.7	94.2	4.09	7.13	7.74	17	8.47	33.8	2.8	22.5	2.46	11.8	3.66	14.9	4.92	26.5
O=C(O[C@H]1CN[C@H](C#Cc2cc3ncnc(Nc4ccc(Cc5ccccc5)cc4)c3s2)C1)N1CCOCC1	-0.07	1.54	0.98	1.79	0.38	1.99	-0.99	1.46	5.43	0.52	-1.95	0.21	1.54	4.12	4.51	3.65	3.21	3.94	1.97	1.38
Fc1ccc(-c2nn3ccccc3c2-c2ccncc2)cc1	0.06	1.28	0.35	1.43	1.01	4.38	0.75	-0.76	0.65	3.13	1.08	3.93	1.99	4.92	4.62	5.97	5.06	6.2	1.21	2.15
CCc1nn2ncccc2c1-c1ccnc(NC2CC2)n1	0.3	0.03	-0.16	0.84	0.81	0.1	3.01	4.64	3.97	1.72	3.74	2.27	1.18	2.16	0.41	1.19	1.26	3.44	1.12	2.51
FC(F)(F)c1cccc(-c2nn3ncccc3c2-c2ccnc(Nc3ccc4c(c3)OCCO4)n2)c1	0.59	1.44	2.75	1.12	1.47	0.72	-1.22	-2.46	1.8	1.11	0.13	0.81	-0.8	1.29	1.59	1.24	0.3	3.51	1.22	-0.48
COc1ccc2[nH]c3c4[nH]c5ccc(OC)cc5c4c4c(c3c2c1)C(=O)NC4=O	0.56	4.28	1.45	2.54	1.39	2.7	20.2	41.2	22.7	26.6	0.84	11.8	-0.86	2.96	18.7	48.4	11.8	45.3	45.6	83.6
CN(C)CCOc1ccc(-c2nc(-c3ccncc3)c(-c3ccc4c(c3)CC/C4=N\O)[nH]2)cc1	0.74	0.83	1.02	0.67	1.29	0.51	3.13	2.76	1.71	0.18	-0.58	0.77	0.46	0.41	3.39	7.59	2.36	4.48	1.37	1.71
CC(C)(CO)CNC(=O)c1ccc2c(c1)/C(=N/Nc1ccc(S(N)(=O)=O)cc1)C(=O)N2	0.16	-0.56	-1.39	0.25	-0.59	2.3	0.67	9.38	2.93	-0.41	-0.66	-2.01	0.21	1.07	0.88	0.97	1.15	6.02	-0.13	2.2
COc1cc(N2CCN(C(C)C)CC2)ccc1Nc1nc(Nc2ccc(F)cc2C(N)=O)c2cc[nH]c2n1	0.91	2.86	1.62	3.68	1.62	4.8	3.9	14.3	5.3	10.1	9.71	20	1.18	16.4	1.85	6.61	1.8	7.26	1.81	5.41
O=S(=O)(CCNCc1ccc(-c2ccc3ncnc(Nc4ccc(OCc5cccc(F)c5)c(Cl)c4)c3c2)o1)c1ccccc1	1.7	1.71	2.21	3.29	0.84	3.13	1.68	1.4	8.83	2.27	-4.06	0.31	0.71	-0.02	4.86	4.66	3.43	3.05	1.88	2.98
CC1=C(C(=O)Nc2cc(Cl)c3[nH]ncc3c2)C(c2ccc(C(F)(F)F)cc2)CC(=O)N1 (stereo not given)	0.52	5.71	1.33	3.66	2.98	22.1	4.52	13.4	3.32	16.4	17.2	64.6	23.8	65.5	56.3	81.7	32.4	68.9	8.47	41.7
CCn1c(-c2nonc2N)nc2ccccc21	1.46	2.48	0.69	2.24	0.81	3.67	1.21	-3.25	1.89	-9.67	1.63	10.9	1.39	10.9	23.3	62.5	7.88	40.4	22.1	70.5
Fc1ccc(-c2cc(-c3c[nH]nc3-c3ccccn3)ccn2)cc1	0.11	0.95	1.68	2.45	0.98	1.5	7.85	15.7	3.52	13.4	-0.62	2.14	-1.2	-2.11	2.42	1.68	2.17	3.21	0.99	2.4
Nc1nc(-c2cccc(Cl)c2)c(-c2ccc3ncccc3n2)s1	-0.22	0.39	1.97	2.05	1.92	0.68	10.4	15.4	7.84	13.8	-0.36	5.58	-0.33	0.87	9.72	9.28	2.91	3.45	1.21	3.77
N#Cc1c(NC(=O)CN2CCOCC2)sc2c1CCCC2	1.2	1.08	1.56	1	1.61	2.91	2.71	4.14	3.28	4.91	0.22	2.63	0.43	0.37	3.16	3.12	2.5	2	2.57	1.13
COC(=O)Nc1nc2ccc(S(=O)(=O)c3ccc(NC(=O)Nc4cc(C(F)(F)F)ccc4F)cc3)cc2[nH]1	1.04	0.21	1.6	1.74	2.62	2.2	-1.79	-0.49	4.02	1.96	0.58	-0.35	1.96	1.32	2.41	1.23	0.77	4.31	2.42	0.71
N#Cc1c(NC(=O)c2ccc(F)cc2)sc2c1CCCC2	-0.22	0.69	0.36	0.77	2.13	0.2	2.85	4.08	0.7	4.43	0.16	-0.05	-0.27	1.57	1.16	2.08	0.1	2.25	-0.29	0.86
CCN(CC)S(=O)(=O)c1ccc(OC)c(Nc2ncc(-c3ccccc3)o2)c1	0.87	-0.4	0.37	0.18	2.3	-1.03	1.87	-0.46	3.17	-3.96	1.92	0.2	-0.21	-0.04	3.03	6.51	0.54	1.06	1.32	0.49
COc1ccc(CNC(=O)c2ccc(-c3cc(-c4nnc(C)o4)ccc3C)cc2)cc1	0.11	0.4	0.92	1.2	0.06	0.12	6.21	16.4	2.86	10.6	2.98	6.58	2.16	2.99	9.25	9.58	3.89	4.66	1.64	2.15
